Source: PubChem BioAssay (National Center for Advancing Translational Sciences (NCATS))
This is a sample that favours compounds with a hit; in the whole collection about 19% have one here.
DT40 TDP1 CPT: growth inhibition of DT40 Tdp1-/-;hTDP1 cells with camptothecin (screen for TDP1 inhibitors); Potency, µM (top dose mostly 46.2 µM), without a hit: at the highest dose activity change, negative = growth inhibition, usual class: inhibitors; 420,000 compounds, 12% hits; AID 686979; chicken DT40 Tdp1-/-;hTDP1 cells + 20 nM CPT, ATP luminescence, 48 h; further: nearly all actives have a fitted effect of over 55% in size
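Chicken DT40 Tdp1-/- cells complemented with human TDP1, 400 cells/well, exposed to compounds plus 20 nM camptothecin for at least 48 h at 37 C; viability read as ATP content by CellTiter-Glo luminescence.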
TDP1 block: TDP1 (human) enzyme inhibition; Potency, µM (top dose mostly 130 µM), for the others: top-dose activity change, negative = inhibition, usual class: inhibitors; 350,000 compounds, 0.28% hits; recombinant TDP1, AlphaScreen DNA substrate cleavage; Q9NUW8; further: nearly all actives have a fitted effect of over 40% in size
Target sequence (Q9NUW8 whole entry, looked up): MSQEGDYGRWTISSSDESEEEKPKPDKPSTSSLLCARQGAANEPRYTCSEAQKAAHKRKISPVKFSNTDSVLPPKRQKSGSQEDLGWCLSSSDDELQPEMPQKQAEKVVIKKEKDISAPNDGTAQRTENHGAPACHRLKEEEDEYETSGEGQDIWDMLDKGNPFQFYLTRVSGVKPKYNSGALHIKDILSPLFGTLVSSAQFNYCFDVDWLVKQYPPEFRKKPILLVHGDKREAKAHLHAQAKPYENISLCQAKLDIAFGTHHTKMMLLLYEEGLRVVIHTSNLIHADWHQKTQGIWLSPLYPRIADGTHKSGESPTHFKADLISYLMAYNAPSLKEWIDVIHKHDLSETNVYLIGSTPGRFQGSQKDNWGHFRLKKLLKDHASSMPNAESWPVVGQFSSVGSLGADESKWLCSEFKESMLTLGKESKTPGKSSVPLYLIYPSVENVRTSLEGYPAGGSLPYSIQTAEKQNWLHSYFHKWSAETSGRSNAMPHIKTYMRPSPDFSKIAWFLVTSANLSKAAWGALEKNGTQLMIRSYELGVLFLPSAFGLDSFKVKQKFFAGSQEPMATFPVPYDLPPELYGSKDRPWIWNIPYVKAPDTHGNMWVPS
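Here, a 5' biotin and 3' phosphotyrosine-FITC DNA oligonucleotide reports Tdp1 activity: intact substrate bridges AlphaScreen beads, while cleavage leaves a 3' phosphate and drops signal. All incubations at room temperature.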
RORgamma inh: blocks mouse ROR gamma transcriptional activity; Potency, µM (titrated, usually from 53.6 µM), for the others: top-dose activity change, negative = inhibition, hits mostly inhibitors; 310,000 compounds, 5.4% hits; P51450; Drosophila S2 Gal4-RORgamma UAS-luciferase reporter, 20 h; further: nearly all actives have a fitted effect of over 60% in size
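ROR gamma transcriptional activity was tracked as Gal4-UAS luciferase output in stably transfected Drosophila Schneider cells, with compound added 1 hr before 700 uM copper sulfate induction and a 20 hr ambient-temperature incubation.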
VP16 counter: Gal4-VP16 reporter inhibition counter-screen; Drosophila S2 Gal4-VP16 UAS-luciferase, luminescence, 20 h; Potency, µM (highest dose often 53.6 µM), for the others: at the top dose activity, negative = inhibition, hits mostly inhibitors; 310,000 compounds, 3.5% hits;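 further: Gal4-VP16 expression switched on by copper sulfate through the metallothionein promoter; nearly all actives have a fitted effect of over 50% in size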
TDP1 cell noCPT: qHTS for Inhibitors of human tyrosyl-DNA phosphodiesterase 1 (TDP1): qHTS in cells in absence of CPT | DT40 Tdp1-/- hTDP1 cells, no CPT, ATP luminescence, 48 h | Potency, µM (doses to about 46.2 µM), for the others: at the top dose activity change, negative = growth inhibition, hits mostly inhibitors | 420,000 compounds, 15% hits | AID 686978, 2013; further: nearly all actives have a fitted effect of over 55% in size
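Chicken DT40 Tdp1-/- cells stably complemented with human TDP1 were seeded at 400 cells/well with DMSO in place of 20 nM camptothecin. After compound pinning, cells grew at least 48 hr at 37 °C; viability read by CellTiter-Glo luminescence.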
The depositor's hits bear a star; [ ] = another dose, or the depositor's remark. The call rests on the fitted dose curve; in most records, active means well fitted curve in the direction sought with a large enough effect; inconclusive means small, poorly fitted or top-dose-only effect, or another doubt; inactive means no such curve, though single readings can be large; an effect the other way counts as inactive or inconclusive. On the % scale 0 is the no-effect control and ±100 the full control effect; potency means the concentration at half of the fitted maximal effect.

`COc1ccc(C2c3ccc4ccccc4c3Oc3ncn(CCN4CCOCC4)c(=N)c32)cc1OC` (configuration not stated) gave DT40 TDP1 CPT 18µM*, TDP1 block 5%, RORgamma inh -5%, VP16 counter -3% and TDP1 cell noCPT 15µM*.
Screening Cc1nn(C)c(C)c1S(=O)(=O)N(CC(=O)NCc1cccs1)c1ccc(C(C)C)cc1 returned DT40 TDP1 CPT 28%, TDP1 block 3%, RORgamma inh inconclusive, VP16 counter 6% and TDP1 cell noCPT -2%.
Screening NC(=O)c1ccsc1NC(=O)COC(=O)/C=C/c1ccccc1 returned DT40 TDP1 CPT inconclusive, TDP1 block -10%[0.505 µM] and TDP1 cell noCPT 18µM*.
For COc1ccc(S(=O)(=O)Nc2cccc3c2O[C@H](CN(C)S(=O)(=O)c2cccs2)[C@@H](C)CN([C@H](C)CO)C3=O)cc1 the results were DT40 TDP1 CPT inconclusive, TDP1 block 0% and TDP1 cell noCPT -11%.
Screening O=C(Nc1ccccc1)C1CCCCN1S(=O)(=O)c1ccccc1 (configuration not stated) returned DT40 TDP1 CPT -9%, TDP1 block -3%, RORgamma inh -32%, VP16 counter -5% and TDP1 cell noCPT inconclusive.
`Cc1ccc(Cl)cc1N1CCN(C(=O)CN2C(=O)CSc3c2c(C)nn3-c2ccccc2)CC1` gave DT40 TDP1 CPT inconclusive, TDP1 block 3% and TDP1 cell noCPT -21%.
COc1cccc(-c2csc(N3CCN(Cc4ccccc4)CC3)n2)c1 was read as DT40 TDP1 CPT -5%, TDP1 block 0%, RORgamma inh 13µM*, VP16 counter inconclusive and TDP1 cell noCPT -8%.
`C=CCNC(=O)C1CCN(S(=O)(=O)c2cccs2)CC1` gave DT40 TDP1 CPT -12%, TDP1 block 3%, RORgamma inh -16%, VP16 counter -10% and TDP1 cell noCPT 1%.
For COc1c(C)cccc1C(=O)NC(=S)Nc1ccccc1N1CCCC1 the results were DT40 TDP1 CPT inconclusive, TDP1 block 11%, RORgamma inh 10µM*, VP16 counter 20µM* and TDP1 cell noCPT -15%.
`O=C(NCc1ccccc1Cl)C1CCC(CNc2nc(=S)[nH]c3ccccc23)CC1` (configuration not stated) gave DT40 TDP1 CPT inconclusive, TDP1 block 3%, RORgamma inh -42%, VP16 counter -4% and TDP1 cell noCPT 26µM*.
For CCc1ccc(OCC(=O)N(Cc2ccc(C(C)C)cc2)C2CCS(=O)(=O)C2)cc1 (configuration not stated) the results were DT40 TDP1 CPT 16µM*, TDP1 block 2% and TDP1 cell noCPT inconclusive.
Screening CC(=O)c1cccc(NS(=O)(=O)c2cc3c(cc2C)NC(=O)CO3)c1 returned DT40 TDP1 CPT -12%, TDP1 block 2%, RORgamma inh 5%, VP16 counter 1% and TDP1 cell noCPT -3%.
CCOC(=O)c1c(C)sc2c1N(C(C)=O)c1cc(Cl)ccc1S2 was read as DT40 TDP1 CPT inconclusive, TDP1 block -3%, RORgamma inh -6%, VP16 counter -3% and TDP1 cell noCPT 16µM*.
For CCOC(=O)Cn1c(=O)c2c(nc(Br)n2Cc2ccc(Cl)cc2)n(C)c1=O the results were DT40 TDP1 CPT 13µM*, TDP1 block 7%, RORgamma inh -18%, VP16 counter -4% and TDP1 cell noCPT 9.2µM*.
Screening CSc1nnc(NC(=O)c2nc(S(=O)(=O)Cc3cccc(C)c3)ncc2Cl)s1 returned DT40 TDP1 CPT 8.2µM*, TDP1 block 6%, RORgamma inh inconclusive, VP16 counter 18µM* and TDP1 cell noCPT 8.2µM*.
`CN(C(=O)c1ccc(NC(=O)Cc2ccc(NC(=O)C3CCN(C(=O)c4ccccc4)CC3)cc2)cc1)C1CC1` gave DT40 TDP1 CPT inconclusive, TDP1 block 11% and TDP1 cell noCPT inconclusive.
`Cc1ccc(Nc2nc(=O)[nH]nc2C)cc1` gave DT40 TDP1 CPT -18%, TDP1 block 0%, RORgamma inh -2%, VP16 counter 1% and TDP1 cell noCPT 2%.
For Cc1cc(C)n(-c2cccc(C(=O)NCC3Cc4cccc(-c5ccccn5)c4O3)c2)n1 (configuration not stated) the results were DT40 TDP1 CPT inconclusive and TDP1 cell noCPT 12µM*.
For COc1ccc(-c2cc(C(=O)Nc3cc(OC)c(OC)c(OC)c3)no2)cc1 the results were DT40 TDP1 CPT inconclusive, RORgamma inh -17%, VP16 counter -1% and TDP1 cell noCPT -21%.
For O=C(NCCNc1ccc([N+](=O)[O-])cc1)c1cc(F)c(F)cc1Cl the results were DT40 TDP1 CPT -29% and TDP1 cell noCPT -28%.
Screening Cc1ccccc1C1(CC(=O)N2CC3(C)CC2CC(C)(C)C3)CC(=O)N(Cc2cccnc2)C1=O (configuration not stated) returned DT40 TDP1 CPT -14%[9.04 µM] and TDP1 cell noCPT 21µM*.
`C=CCn1c(SCC(=O)O)nc2sc(CC)cc2c1=O` gave DT40 TDP1 CPT 5%, TDP1 block 6%, RORgamma inh 0%, VP16 counter -2% and TDP1 cell noCPT -28%.
`COc1cccc(/C=C/C(=C2\C(=O)N(c3ccccc3)N=C2C)c2ccc(Br)cc2)c1OC` gave DT40 TDP1 CPT -29% and TDP1 cell noCPT inconclusive.
Screening CCCCC1(Cc2ccc([N+](=O)[O-])cc2)C(=O)N(c2ccccc2)N(c2ccccc2)C1=O returned DT40 TDP1 CPT inconclusive, TDP1 block 1%[56.1 µM], RORgamma inh inconclusive, VP16 counter 7.1µM* and TDP1 cell noCPT inconclusive.
CCN(CC)C(=O)CSc1nnc(NC(=O)CCc2ccccc2)s1 was read as DT40 TDP1 CPT -29%, TDP1 block 8%, RORgamma inh 3%, VP16 counter -8% and TDP1 cell noCPT -22%.
Screening O=C(NC1CCCCC1)c1ccc(CNc2nc(=S)[nH]c3ccccc23)cc1 returned DT40 TDP1 CPT 10%, TDP1 block 3%, RORgamma inh 13µM*, VP16 counter 2% and TDP1 cell noCPT -11%.
Cc1ccc(CCN2CC(C(=O)NCc3ccc4c(c3)OCO4)CC2=O)cc1 (configuration not stated) was read as DT40 TDP1 CPT -22%, RORgamma inh 2%, VP16 counter -5% and TDP1 cell noCPT -11%.
For COc1ccccc1CNc1nc(NCc2ccc(C)cc2C)c2sccc2n1 the results were DT40 TDP1 CPT 4.6µM* and TDP1 cell noCPT 9.2µM*.
